Screening results from PubChem.
PLK1 PBD block – blocks phosphopeptide binding to human PLK1 polo-box domain; Plk1 PBD binding of FITC phosphopeptide, fluorescence polarization; AID 720504; hit rate 2.8% among 360,000; Potency, µM, without a hit: max response, negative = inhibition, actives largely listed as inhibitors; further: potency means the concentration at half of the fitted maximal effect; series mostly up to about 57 µM; on the % scale 0 is the no-effect control and ±100 the full control effect; nearly all actives have a fitted effect of over 65% in size
JMJD2A Tudor inh – JMJD2A Tudor domain (human) inhibition; O75164; hit rate 4.4% among 390,000; AlphaScreen JMJD2A-Tudor / H3K4me3 peptide binding; Potency, µM (top dose mostly 114 µM), for inactives: at the highest dose activity change, negative = inhibition, usual class: inhibitors; further: potency means the concentration at half of the fitted maximal effect; on the % scale 0 is the no-effect control and ±100 the full control effect; nearly all actives have a fitted effect of over 50% in size
Target sequence (O75164 whole entry, looked up, the tested form may be a part): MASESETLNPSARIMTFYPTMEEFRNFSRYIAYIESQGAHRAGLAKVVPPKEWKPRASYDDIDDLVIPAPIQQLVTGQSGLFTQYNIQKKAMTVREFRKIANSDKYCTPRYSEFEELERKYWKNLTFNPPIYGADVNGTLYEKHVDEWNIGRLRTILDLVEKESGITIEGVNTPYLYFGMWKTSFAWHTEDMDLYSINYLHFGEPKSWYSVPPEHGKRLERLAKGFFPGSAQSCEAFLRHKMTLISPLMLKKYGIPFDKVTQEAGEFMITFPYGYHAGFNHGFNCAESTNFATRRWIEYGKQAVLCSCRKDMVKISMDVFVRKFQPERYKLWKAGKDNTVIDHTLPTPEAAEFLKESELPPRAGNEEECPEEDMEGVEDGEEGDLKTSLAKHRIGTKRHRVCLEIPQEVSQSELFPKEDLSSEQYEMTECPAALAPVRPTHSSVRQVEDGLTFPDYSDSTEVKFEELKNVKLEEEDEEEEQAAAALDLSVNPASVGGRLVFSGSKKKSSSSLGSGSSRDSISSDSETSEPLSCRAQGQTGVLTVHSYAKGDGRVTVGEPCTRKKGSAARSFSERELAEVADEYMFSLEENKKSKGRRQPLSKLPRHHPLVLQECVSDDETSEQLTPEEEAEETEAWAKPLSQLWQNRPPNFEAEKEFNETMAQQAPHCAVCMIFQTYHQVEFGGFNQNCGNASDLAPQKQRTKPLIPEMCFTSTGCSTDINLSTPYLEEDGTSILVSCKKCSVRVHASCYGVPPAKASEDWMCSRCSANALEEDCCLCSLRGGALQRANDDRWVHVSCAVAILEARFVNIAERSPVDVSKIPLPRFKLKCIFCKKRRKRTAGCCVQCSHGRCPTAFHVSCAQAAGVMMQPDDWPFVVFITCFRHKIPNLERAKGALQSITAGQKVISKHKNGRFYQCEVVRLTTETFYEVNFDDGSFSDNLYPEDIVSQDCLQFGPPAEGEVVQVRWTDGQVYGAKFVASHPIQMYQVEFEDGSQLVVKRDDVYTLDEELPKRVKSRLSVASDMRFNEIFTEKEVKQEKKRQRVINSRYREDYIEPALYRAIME
PI5P4Ka inh – PI5P4K alpha (human) kinase inhibition; P48426; PI5P4Kalpha enzyme, ADP-Glo luminescence, 60 min; stronger effect = lower value; max response, %; hit rate 1.2% among 330,000; AID 652105; active means max response of -50% or lower; inconclusive means between -30% and -50%; inactive means -30% or higher; further: value at the top dose of about 77 µM; on the % scale 0 is the no-effect control and ±100 the full control effect
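Controls without substrate or without enzyme flank wells where PI5P4Kalpha converts substrate using 5 microM ATP (final). Incubation lasts 60 minutes at room temperature; ADP formed is read by ADP-Glo luminescence.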
GCN5L2 inh – inhibitors of human GCN5L2 histone acetyltransferase; hit rate 0.21% among 390,000; Potency, µM (top dose mostly 58.9 µM), for inactives: top-dose activity change, negative = inhibition, most hits filed as inhibitors; Q92830; GCN5L2 HAT assay, ThioGlo1 CoA-SH fluorescence; AID 504327; further: potency means the concentration at half of the fitted maximal effect; on the % scale 0 is the no-effect control and ±100 the full control effect
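Fluorescence readout, Ex340nm/Em540nm: ThioGlo1 (50uM final) reacts with free CoA thiol released as 20nM GCN5L2 acetylates H3(1-25) peptide (75uM) using acetyl-CoA (70uM). Compound and enzyme sat 15 min beforehand; 20 min room-temperature reaction.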
HP1b chromo inh – blocks HP1-beta chromodomain binding to methylated histone tails. AlphaScreen HP1-beta / biotin-H3K9me3 peptide binding. Potency, µM (top dose mostly 114 µM), without a hit: at the highest dose activity change, negative = inhibition, most hits filed as inhibitors. P83916. hit rate 0.56% among 390,000; further: potency means the concentration at half of the fitted maximal effect; nearly all actives have a fitted effect of over 70% in size
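AlphaScreen: HP1-beta (50 nM) preformed 30 min with biotin-H3(1-18)K9me3 peptide (50 nM) in PBS pH 7.4, 0.01% Tween-20. Compound added for 30 min at RT, then streptavidin donor/nickel chelate acceptor beads (10 ug/mL) for 30 min.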
BAZ2B block – BAZ2B (human) inhibition; AlphaScreen BAZ2B-H3K14Ac peptide displacement; Q9UIF8; AID 504333; hit rate 4.4% among 360,000; Potency, µM (top dose mostly 114 µM), for the others: at the top dose activity change, negative = inhibition, actives largely listed as inhibitors; further: potency means the concentration at half of the fitted maximal effect; on the % scale 0 is the no-effect control and ±100 the full control effect; nearly all actives have a fitted effect of over 60% in size
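Multi-concentration screen (max 110 uM) measuring displacement of acetylated histone H3 peptide from BAZ2B by AlphaScreen, using 50 nM protein, 50 nM peptide and 10 ug/mL streptavidin donor plus Ni-chelate acceptor beads.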
Active calls of the source: *; ? = inconclusive; · = no result shown; [ ] = another dose, or the depositor's remark. Hits are enriched below; roughly 7% of the tested compounds scored in any of these assays. Unless noted, the call rests on the fitted dose curve; in most records, active means well fitted curve in the direction sought with a large enough effect; inconclusive means small, poorly fitted or top-dose-only effect, or another doubt; inactive means no such curve, though single readings can be large; an effect the other way counts as inactive or inconclusive.

SMILES	PLK1 PBD block	JMJD2A Tudor inh	PI5P4Ka inh	GCN5L2 inh	HP1b chromo inh	BAZ2B block
O=C(OCC(=O)N1CCOCC1)c1cccc(F)c1	4.5%	8.5%	1.7	-0.7%	26.2%	-1.4%
COC(=O)CC1C(=O)NCCN1C(=O)c1ccc2oc(C(C)C)nc2c1 (centres undefined)	29.9µM*	?	0.7	-5.4%	6.8%	5.8%
CN1C(=O)C(=O)/C(=C(/O)c2ccc(Br)cc2)C1c1ccc(Cl)cc1 (centres undefined)	-15.0%	-15.1%	-1.5	-15.0%	37.1%	-16.5%
COc1ccc(NC(=O)CSc2n[nH]c(-c3ccccn3)n2)cc1	4.3%	3.98µM*	7.9	-3.4%	35.5%	3.55µM*
CCc1ccccc1-n1ncc(C(=O)Nc2ccc(OC)cc2)c1C	-1.7%	-9.8%	2.3	·	27.6%	·
O=C(NCC1CCCCC1)c1cc(S(=O)(=O)N2CCOCC2)ccc1F	4.2%	-8.5%	1.6	-0.9%	30.2%	3.9%
O=C1c2ccccc2C(Nc2ccc3c(c2)OCCO3)N1Cc1ccccc1 (centres undefined)	-4.8%	39.8µM*	-5.7	-10.5%	?	39.8µM*
Cc1nc2ccccc2c(=O)n1/N=C/c1ccc(O)c(O)c1O	10.6µM*	14.1µM*	-86.1*	-20.5%	?	?
N#CCCN1CCCc2cc(N=Nc3ccc(C(F)(F)F)cc3)ccc21	-2.0%	12.6µM*	39.0	-14.2%	11.2µM*	5.62µM*
O=C(CC1=NC2(CCCC2)Cc2ccccc21)N1CCOCC1	-4.8%	?	·	-0.1%	-2.2%	50.1µM*
CCc1ccc(-n2nc3cc(C)c(N)cc3n2)cc1	?	89.1µM*	-4.0	-9.4%	-2.0%	31.6µM*
CC1CCCCN1C(=O)c1ccc(CS(=O)(=O)Cc2ccccc2)cc1 (centres undefined)	-4.6%	0.7%	14.3	-2.9%	15.9%	0.6%
O=C(CNC(=O)c1ccco1)N/N=C/c1ccc(O)c([N+](=O)[O-])c1	-21.1%	-16.0%	-27.5	-6.0%	17.2%	-3.8%
O=C1COc2ccc(S(=O)(=O)N3CCN(c4cccc(C(F)(F)F)c4)CC3)cc2N1	-2.9%	-7.5%	6.5	-2.6%	56.3%	-16.8%
COC(=O)C1=C(CS(=O)(=O)c2cc(Cl)ccc2OC)NC(=O)NC1c1ccccc1 (centres undefined)	·	-11.9%	·	-0.9%	17.0%	-7.0%
S=c1[nH]nc(-c2ccccn2)n1/N=C/c1ccc(Br)s1	?	7.94µM*	-0.2	-0.4%	14.0%	12.6µM*
CC(C)c1cccc(C2=CC(=O)C[C@H](c3ccc4c(c3)OCO4)C2)c1	2.2%	-2.1%	-2.1	-2.4%	64.8%	7.9%
COc1cc(CNc2ccc(O)cc2)cc(Br)c1OCc1ccccc1	-3.2%	44.7µM*	-6.9	-4.8%	?	39.8µM*
N#Cc1c(N2CCCCC2)nc(N)c2c(N)nc3c(c12)CC(c1ccccc1)O3 (centres undefined)	-0.5%	-13.6%	-64.0*	-16.6%	42.8%	5.1%[57.1 µM]
CCOc1cc(CNc2ccc(N(C)C)cc2)cc(Br)c1OCC(=O)NC(C)(C)C	-7.2%	39.8µM*	-0.2	-1.6%	14.1µM*	14.1µM*
Cc1ccc(-c2nc3cnccn3c2Nc2ccc3c(c2)OCO3)cc1	-3.2%	50.1µM*	3.4	-14.4%	?	39.8µM*
Fc1cccc(/C=N/Nc2nncc3ccccc23)c1	21.2µM*	20µM*	-11.9	-1.5%	17.4%	-33.9%
O=C(N/N=C/c1c[nH]c2ccccc12)c1cc(Cl)ccc1O	-16.1%	-26.4%	-54.5*	-14.7%	28.5%	1.8%
CN(C)CCN(C(=O)/C=C/c1cccs1)c1nc2c(F)cc(F)cc2s1	-9.1%	39.8µM*	-4.3	-15.5%	?	?
COc1cc(OC)cc(C(=O)Nc2ccc3nc4c(c(Nc5ccc(OC)c(OC)c5)c3c2)CCCC4)c1	·	?	·	-12.2%	?	10µM*
SMILES	PLK1 PBD block	JMJD2A Tudor inh	PI5P4Ka inh	GCN5L2 inh	HP1b chromo inh	BAZ2B block
C[C@@H]1CN([C@@H](C)CO)C(=O)CCCn2nncc2CO[C@@H]1CN(C)C(=O)c1cc(-c2ccccc2)on1	?	·	3.4	·	·	·
CC(C)c1cc(Nc2cccc(O)c2)cc(C(C)C)c1O	·	·	·	-7.5%	·	31.6µM*
C=C(C)CSc1nnc(-c2cccc(Cl)c2)n1N	-4.3%	-12.8%	·	-3.5%	21.1%	-4.6%
CC(C)(C)c1ccc(NC(=O)Nc2ccc(F)cc2)cc1	26.7µM*	35.5µM*	-18.3	-0.3%	-9.6%	1.8%
O=c1[nH]n(-c2ccc(F)cc2)c2ncccc12	-6.8%	-13.8%	-14.2	-14.6%	-7.2%	-9.7%
O=C(/C=C\Nc1ccc2c(c1)OCO2)c1ccc2c(c1)OCO2	10.6µM*	?	-59.4*	-1.0%	-18.7%	-15.5%
CCC(C)NC(=O)C1CCN(S(=O)(=O)c2cccc3nonc23)CC1 (centres undefined)	2.6%	-6.3%	-3.6	-6.0%	14.9%	3.4%
CCc1ccc(Nc2cc(C)nc3ncnn23)cc1	-7.8%	-10.3%	3.9	-13.6%	24.6%	1.3%
O=C(CN1C(=O)NC(c2ccccc2)(c2ccccc2)C1=O)NC1CCCC1	-3.7%	-16.3%	0.5	1.9%	37.2%	6.0%
O=C(Nc1ccc(N2CCCC2)c(Cl)c1)c1cccs1	-6.4%	44.7µM*	-7.4	-3.3%	?	44.7µM*
O=[N+]([O-])c1ccc(O)c(NC(=S)Nc2ccccc2)c1	26.7µM*	?	?	0.4%	?	-37.8%
Cc1cnc(C(=O)N2CCc3c([nH]c4ccccc34)C2c2ccc(F)cc2)cn1 (centres undefined)	-6.6%	?	2.5	-7.9%	-7.0%	28.2µM*
COCCNCCCCOc1c(Cl)cc(C)cc1Br	-9.1%	3.16µM*	-2.3	10.3%	-16.7%	50.1µM*
O=C(O)CC(c1cccc(Cl)c1)n1cccc1 (centres undefined)	-11.4%	89.1µM*	1.7	-7.6%	0.7%	-4.7%
CCc1nc2ccc(C(=O)NCCCN3CCCC3=O)cn2c1N(CCC(C)C)CCN(C)C	-15.5%	·	0.9	·	·	·
O=C(Nc1ccc(CN2CCOCC2)cc1)c1ccccc1F	-4.3%	-4.5%	·	1.9%	23.4%	-2.7%
O=C(COC(=O)c1ccc(S(=O)(=O)NCc2ccco2)cc1)Nc1ccc(Cl)cn1	?	?	?	-1.9%	-31.2%	56.2µM*
COc1ccc(/C=N/NC(=O)Cn2nc(C)c([N+](=O)[O-])c2C)cc1	29.9µM*	79.4µM*	-9.5	-2.2%	10.7%	-2.5%
CSc1ncc(Cl)c(C(=O)Nc2c(C(=O)c3ccc(Cl)cc3)oc3ccccc23)n1	·	-17.4%	·	-6.2%	16.2%	-3.9%
CCS(=O)(=O)Nc1ccc(C2=NN(S(=O)(=O)CC)C(c3cccs3)C2)cc1 (centres undefined)	4.3%	-3.4%	-6.4	-5.5%	39.2%	-18.4%
NC(CSCSCC(N)C(=O)O)C(=O)O (centres undefined)	·	·	·	-1.0%	·	·
COC(=O)c1ccc2nc(-c3ccc(C)cc3)c(Cc3ccc(C)cc3)n2c1	0.7%	·	1.5	·	·	·
